According to PubChem BioAssay (Tox21):
Records with an inconclusive call do not appear. Unmarked numbers belong to inactive results. Calls follow the shape of the dose curve; as a rule, active = well fitted cell-killing curve with a large enough effect in the repeat runs; inconclusive = weak or mixed curves, or effect the other way; inactive = flat fitted curve, though single readings scatter. Non-standard residues stand in square brackets, D forms with d. Residues, ends and D or L forms follow the SMILES beside them. *: point of attachment. Sta = CC(C)C[C@H](N)[C@@H](O)CC(=O)O; Isovaleryl = CC(C)CC(=O)*

Experiment: qHTS RealTime-Glo MT Cell Viability Assay in HepG2 cells - 40 hour (AID 1224870); also: nearly all actives have a fitted effect of over 50% in size
Conditions: RealTime-Glo luminescence; series mostly up to 76.8 µM; activity change, negative = cytotoxic: at the top concentration
Source text: National Center for Advancing Translational Sciences [NCATS]
NIH Chemical Genomics Center [NCGC]
U.S. Environmental Protection Agency [EPA]
National Institutes of Environmental Health Sciences [NIEHS]
National Toxicology Program [NTP]
U.S. Food and Drug Administration [FDA]
Measure of cell viability is critical in the cell-base assay. Analysis of cell viability is necessary for the characterization of cell responses to cytotoxic drugs and environmental stress. A RealTime-Glo MT Cell Viability Assay to monitor cell viability in real time of continues cell culture during 40 hours of compound treatment was used to screen Tox21 10K library compounds in HepG2 cells. The RealTime-Glo MT Cell Viability Assay is a nonlytic, homogeneous, bioluminescent method to measure cell viability in real time using a simple, plate-based method. The assay involves adding NanoLuc luciferase and a cell-permeant prosubstrate to cells in culture. Viable cells reduce the proprietary prosubstrate to generate a substrate for NanoLuc luciferase. This substrate diffuses from cells into the surrounding culture medium, where it is rapidly used by the NanoLuc Enzyme to produce a luminescent signal. The signal correlates with the number of viable cells, making the assay well suited for cytotoxicity studies.
Tox21 Assay Protocol Summary:
The mixture of HepG2 cell suspension and reagents were dispensed at 600cells/6 ul/well in 1536-well tissue culture treated black solid bottom plates using a Multidrop dispenser. After the assay plates were incubated at a 37 C/5% CO2 incubator for 5 hours, 23 nL of compounds dissolved in DMSO, positive and negative controls was transferred to the assay plate by a pintool work station. The plates were incubated at 37 C for 40 hours. The luminescence intensity were measured at 0h, 8h, 16h, 24h, 32h and 40h time points using ViewLux plate reader during compound treatment.
% is scaled to controls: 0 for no effect and ±100 for the full control effect.

Row | Structure (SMILES) | activity change, negative = cytotoxic
1 | C[C@@H](CN1CC(=O)NC(=O)C1)N1CC(=O)NC(=O)C1 | 1.52% [at 35.3 µM]
2 | CCN(CC)CC(=O)Oc1ccc(NC(C)=O)cc1 | 4.12% [at 35.3 µM]
3 | BrCCOc1ccccc1 | -0.386%
4 | N[C@H]1C(O)O[C@H](CO)[C@@H](O)[C@@H]1O (stereo not given in full) | 1.12% [at 35.3 µM]
5 | Clc1ccc2c(c1)Nc1ccccc1S2 | 0.535% [at 35.3 µM]
6 | CN(C)CCCN(C)C | 1.14% [at 6.97 µM]
7 | Cc1ccc(N)nc1 | -2.57%
8 | NS(=O)(=O)c1cc2c(cc1C(F)(F)F)NCNS2(=O)=O | 1.98% [at 35.3 µM]
9 | CC(C)(C)c1ccc(C(=O)CCCCl)cc1 | -10.1% [at 35.3 µM]
10 | NCC1CCC(C(=O)Oc2ccc(CCC(=O)O)cc2)CC1 (stereo not given) | 4.85% [at 35.3 µM]
11 | CN(C)CCc1c[nH]c2ccc(CS(=O)(=O)N3CCCC3)cc12 | 3.95% [at 35.3 µM]
12 | CCCc1ccc(O)c(OC)c1 | 7.87%
13 | C[C@@H]1CC[C@@]2(OC1)O[C@H]1C[C@H]3[C@@H]4CC[C@H]5C[C@@H](O)CC[C@]5(C)[C@H]4CC(=O)[C@]3(C)[C@H]1[C@@H]2C | -0.288% [at 6.97 µM]
14 | OCCC(F)(F)C(F)(F)C(F)(F)C(F)(F)C(F)(F)C(F)(F)F | 2.05%
15 | Cc1ccc(Br)cc1 | -0.472%
16 | CC(CC(=O)Cl)CC(C)(C)C (stereo not given) | 20.9%
17 | CCCCCCCCCCCCCCCCN(C)C | -1.15% [at 6.97 µM]
18 | C/C(=N\O)c1ccc(OCC(=O)N2CCCCC2)cc1 | -1.78% [at 35.3 µM]
19 | c1cc2ccc3ccc4ccc5cccc6c(c1)c2c3c4c56 | -2.6% [at 2.72 µM]
20 | CCCCCCCCCCCCCCCC/C=C/C1CC(=O)OC1=O (stereo not given) | -7.09% [at 35.3 µM]

Row | Structure (SMILES) | activity change, negative = cytotoxic
21 | CC/C=C\CCOC(=O)c1ccccc1 | 0.652%
22 | CC(C)CC(=O)N[C@H](C(=O)N[C@H](C(=O)N[C@@H](CC(C)C)[C@@H](O)CC(=O)N[C@@H](C)C(=O)N[C@@H](CC(C)C)[C@@H](O)CC(=O)O)C(C)C)C(C)C (Isovaleryl-VV[Sta]A[Sta]-OH) | 1.4% [at 35.3 µM]
23 | CC(O)CCCCn1c(=O)c2c(ncn2C)n(C)c1=O (stereo not given) | 1.89% [at 35.3 µM]
24 | CCC(C)SSC(C)CC (stereo not given) | 0.841%
25 | Cc1cc(C)c(N)c(Cl)c1 | 0.678%
26 | CCN1CCN(C(=O)N[C@@H](C(=O)N[C@@H]2C(=O)N3[C@@H]2SC(C)(C)[C@H]3C(=O)O)c2ccccc2)C(=O)C1=O | 0.79% [at 35.3 µM]
27 | CCc1ncc(C)[nH]1 | -0.159%
28 | c1coc(Cn2cccc2)c1 | -3.97%
29 | CNC(=O)c1c(I)c(NC(C)=O)c(I)c(C(=O)O)c1I | 2.27% [at 35.3 µM]
30 | CCOC(=O)c1ccc(N(C)C)cc1 | -7.09%
31 | CC(C)CC(O)Cc1ccccc1 (stereo not given) | 0.89%
32 | CCCC(=O)CC | 1.34%
33 | C=CC(=O)OCC[N+](C)(C)C | 0.944%
34 | O=Cc1ccc(C(=O)O)cc1 | 15.5%
35 | C=COCCCCO | -0.514%
36 | CCCCN1C(=O)c2ccccc2C1=O | -1.52%
37 | Cc1ccccc1OCC(=O)O | 2.07%
38 | CCCC(=O)OC | 3.25%
39 | CC(=O)Nc1ccc(OCCOCCOc2ccc(NC(C)=O)cc2)cc1 | 0.427% [at 35.3 µM]
40 | O=C1CC2(CCCC2)CC(=O)N1CCNCC1COc2ccccc2O1 (stereo not given) | 0.372% [at 35.3 µM]
